From PubChem
Rows were chosen to be rich in hits. Some 2.4% of all compounds tested hit in one or more screens of this group.
MEKK2mut PB1 HTS = signal of MEK5 binding to mutant human MEKK2 PB1 domain; hit rate 0.35% among 290,000; AID 1530; bead flow cytometry, Alexa488-MEK5 binding to MEKK2 mutant; percent response, % at 10 µM; in the data active = percent response above about 24%, passing the limit was not always enough
Arbovirus inh = blocks arbovirus infection. arbovirus infection cell-based antiviral screen. inhibition, % at 10 µM. hit rate 0.37% among 200,000; in the data active = inhibition above about 30%
Pf gamet viab = P. falciparum stage V gametocyte viability inhibition. P. falciparum stage V gametocytes, ATP luminescence, 24 h. inhibition, % at 10.9 µM. AID 743093. hit rate 0.065% among 150,000;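 active = inhibition above the mean plus 3 SD of compounds within the control limits, set per campaign, cut at about 38% in these data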;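 note: 0% = DMSO wells and 100% = medium only without gametocytes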
MEKK3 PB1 HTS = MEKK3-MEK5 PB1 interaction, increase or decrease. Q99759. bead-based flow cytometry, Alexa488-MEK5 binding to MEKK3; actives lie on both sides; 0 = blocked by unlabeled MEK5, 100 = vehicle. binding response (% of control), % at 10 µM. hit rate 1.4% among 290,000. AID 1529;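 active = binding response more than 3 SD above or below the average of its plate-row segment, actives on both sides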;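 note: Alexa488 bead fluorescence after subtracting the streptavidin-only scavenger bead signal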
Target sequence (Q99759 whole entry, looked up): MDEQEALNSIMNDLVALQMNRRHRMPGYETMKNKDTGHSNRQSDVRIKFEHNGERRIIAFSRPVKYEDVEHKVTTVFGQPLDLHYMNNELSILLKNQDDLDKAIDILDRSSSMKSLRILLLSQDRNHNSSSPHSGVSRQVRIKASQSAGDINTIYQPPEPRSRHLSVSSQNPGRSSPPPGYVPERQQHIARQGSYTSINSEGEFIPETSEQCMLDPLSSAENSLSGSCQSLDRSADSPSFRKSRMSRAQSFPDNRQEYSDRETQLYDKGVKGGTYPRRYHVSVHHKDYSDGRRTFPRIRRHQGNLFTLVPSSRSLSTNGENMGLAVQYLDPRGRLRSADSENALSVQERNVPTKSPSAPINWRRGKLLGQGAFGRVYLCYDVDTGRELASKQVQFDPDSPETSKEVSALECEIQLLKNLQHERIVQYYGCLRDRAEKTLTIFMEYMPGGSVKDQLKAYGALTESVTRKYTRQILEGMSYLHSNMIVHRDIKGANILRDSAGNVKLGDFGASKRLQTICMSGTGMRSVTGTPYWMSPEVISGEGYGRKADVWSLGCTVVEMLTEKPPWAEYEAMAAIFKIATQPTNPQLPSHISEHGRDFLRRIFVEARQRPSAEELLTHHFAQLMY
MEKK2 WT-MEK5 = raises or lowers MEK5 binding to wildtype human MEKK2 PB1 domain; Q9Y2U5; bead flow cytometry, Alexa488-MEK5 binding to MEKK2 WT; actives lie on both sides; binding response (% of control), % at 10 µM; hit rate 1.1% among 290,000; in the data active = binding response below about 67% or above about 130%
MEKK2wt confirm = raises or lowers MEK5 binding to wildtype human MEKK2, retest. hit rate 2.4% among 5,900. binding response (% of control), % at 10 µM. bead flow cytometry, Alexa488-MEK5 binding to MEKK2 WT; actives lie on both sides. shares compounds with MEKK3 PB1 HTS; in the data active = binding response below about 16% or above about 210%; inactive = in between
MEKK2mut confirm = signal of MEK5 binding to mutant human MEKK2, retest; hit rate 2% among 5,900; percent response, % at 10 µM; AID 1893; bead flow cytometry, Alexa488-MEK5 binding to MEKK2 mutant; shares compounds with MEKK3 PB1 HTS; in the data active = percent response mostly above about 71%, no sharp cut-off; inactive = mostly below about 38%;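 note: higher means compound restores mutant binding toward wildtype level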
MEKK3 confirm = MEKK3-MEK5 PB1 inhibition, single concentration confirmation. AID 1894. binding response (% of control), % at 10 µM. shares compounds with MEKK3 PB1 HTS. bead flow cytometry, Alexa488-MEK5 binding to MEKK3; stronger effect = lower value. hit rate 1.8% among 5,900;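 active = binding response below 72% of control, or above a set upper limit, though filed actives all read lower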;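 note: 100% = DMSO only wells and 0% = binding blocked by excess unlabeled MEK5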
Active calls of the source: *; · = no result shown; ! = not active in a repeat; [ ] = another dose, or the depositor's remark.

SMILES	MEKK2mut PB1 HTS	Arbovirus inh	Pf gamet viab	MEKK3 PB1 HTS	MEKK2 WT-MEK5	MEKK2wt confirm	MEKK2mut confirm	MEKK3 confirm
CCOc1ccc(Nc2cc(C)c3ccccc3n2)cc1	4	·	·	105	111	·	·	·
CC(C)(C)c1cc(NC(=O)CSc2nnc(NCc3ccccc3)s2)n(-c2ccccc2)n1	10	3	-4	102	103	·	·	·
COc1ccc(OC)c(S(=O)(=O)CC(O)COc2ccccc2Cl)c1 (centres undefined)	-5	·	·	104	104	·	·	·
COC(CN(C)C(=O)c1cn(C)c2ccc(S(=O)(=O)N(C)C3CCCCC3)cc2c1=O)OC	-3	·	·	97	98	·	·	·
O=C(O)/C=C/c1coc2ccc(F)cc2c1=O	0	-2	·	72*[inhibitor]	99	106	12	106
COc1ccc(-c2nn(-c3ccccc3)cc2/C=N/N=C(N)N)cc1OC	3	-31	29	110	148*	176	35	111
Cc1oc(-c2ccccc2F)nc1CS(=O)(=O)CC(=O)NCCCN1CCc2ccccc2C1	21	-4	·	113	149*	132	11	105
CC1(C)Cc2nc(N3CCCC3)c(C#N)cc2CO1	2	16	·	129*	117	99	-7	101
COc1ccc2sc(N(CCCN(C)C)C(=O)c3nc4ccccc4s3)nc2c1	25	-9	17	111	195*	166	38	104
CCCCNC(=S)Nc1ccc(Cl)cc1	-1	23	-22	105	97	·	·	·
CCc1ccccc1N(CC(=O)NCc1ccco1)C(=O)CCC(=O)Nc1nccs1	1	·	·	102	99	·	·	·
S=C(NCC1CCCO1)Nc1ccc(Cl)cc1 (centres undefined)	1	1	1	141*	107	98	-11	94
Cc1c(C(=O)NC2CCCc3ccccc32)oc2ccc(S(=O)(=O)N3CCOCC3)cc12 (centres undefined)	-3	0	-5	82*[inhibitor]	84	101	0	101
Clc1ccc2c(c1)CCc1cccnc1C2=C1CCNCC1	3	-21	·	103	144*!	127	15	110
Cc1cc(C(=O)COC(=O)Cc2n[nH]c(=O)c3ccccc23)c(C)n1-c1ccc2c(c1)OCCO2	0	8	·	135*	102	101	-5	96
N#Cc1ccc(NC(=O)Nc2ccc(Oc3ccc(NC(=O)Nc4ccc(C#N)cc4)cc3)cc2)cc1	42	·	·	106	150*	141	16	101
Oc1ccc(/C=N/Nc2nccnc2Cl)cc1	7	-9	·	126*	121	99	2	104
COc1cccc(CNC(=O)CCN2C(=O)[C@@H]3Cc4ccccc4CN3C2=O)c1	1	·	·	102	98	·	·	·
N#Cc1cnc(NOCc2ccc(Cl)cc2)nc1	-1	27	-30	101	98	·	·	·
C/C(=N\NC(=O)CCC(=O)NCc1ccccc1)c1ccco1	-1	·	·	98	103	·	·	·
CCC(C)NC(=O)C1CCN(S(=O)(=O)N2CCOCC2)CC1 (centres undefined)	-3	6	12	98	94	·	·	·
CCN1/C(=C/c2ccc3cc(C)ccc3[n+]2CC)Sc2cc(C)ccc21	-4	-35	12	51*[inhibitor]	11*[inhibitor]	31	-37	74
CN(C)c1ccc(/C=C/C=C2/SC(=S)N(c3ccccc3)C2=O)cc1	·	-2	·	0.0*[inhibitor]	·	39	-28	69*
Cc1nn(-c2ccccc2[N+](=O)[O-])c(=O)c2ccccc12	6	-7	·	106	106	·	·	·
CC(C(=O)Nc1cc([N+](=O)[O-])ccc1Cl)N1CCN(c2ccccc2O)CC1 (centres undefined)	0	-3	·	132*	102	97	2	98
SMILES	MEKK2mut PB1 HTS	Arbovirus inh	Pf gamet viab	MEKK3 PB1 HTS	MEKK2 WT-MEK5	MEKK2wt confirm	MEKK2mut confirm	MEKK3 confirm
CCCc1cnc(N2CCN(C(=O)c3ccccc3)CC2)nc1	4	·	·	106	104	·	·	·
CCOC(=O)C1=C(C)NC(=O)C1CC(=O)Nc1ccccc1 (centres undefined)	6	8	·	125*	115	102	2	99
S=C(NCCCN1CCOCC1)Nc1ccc(Cl)c(Cl)c1	0	-1	·	63*[inhibitor]	109	89	-9	79
CCCCCCN=CC1=C(O)CC(C)(C)CC1=O	-32	0	·	0.0*[inhibitor]	0.0*[inhibitor]	99	-3	93
COc1ccc(N2CCN(C(CNC(=O)C(=O)NCC3CCCO3)c3ccco3)CC2)cc1 (centres undefined)	1	-3	2	132*	114	105	0	102
C=C1CCC[C@]2(C)C[C@H]3OC(=O)C(CN[C@@H](C)c4ccccc4)[C@H]3CC12 (some centres undefined)	3	·	·	96	106	·	·	·
Cc1ccc2[nH]c(=O)c(CN(C(=O)c3cccc([N+](=O)[O-])c3)C(C)C)cc2c1	3	·	-10	100	102	·	·	·
O=C(OCCC1Oc2cccnc2NC1=O)c1ccc([N+](=O)[O-])cc1 (centres undefined)	-9	0	·	74*[inhibitor]	75	100	-1	99
FC(F)(F)c1cc(-c2ccco2)nc(NCc2cccnc2)n1	·	-3	1	·	·	·	·	·
CN(C)CCCN(C(=O)c1ccc(S(=O)(=O)N2CCOCC2)cc1)c1nc2ccc(F)cc2s1	-1	·	·	92	106	·	·	·
COc1ccc(NC(=O)C2CCC(CNS(=O)(=O)c3cccs3)CC2)cc1 (centres undefined)	-45	13	·	5.0*[inhibitor]	7.0*[inhibitor]	101	-3	99
O=C(CSc1cccc[n+]1[O-])N1CCCc2ccccc21	-18	10	-5	70	25*[inhibitor]	99	-1	101
COc1cc(/C=N/S(=O)(=O)CCc2ccccc2)cc(OC)c1O	0	-6	12	128*	103	103	-1	100
CCOC(=O)N1CCN(C(=O)c2oc3ccc(S(=O)(=O)N4CCCCC4)cc3c2C)CC1	-1	4	·	94	91	·	·	·
Cc1nc(Nc2nc(CSc3nc4ccccc4[nH]3)cc(=O)[nH]2)nc2ccccc12	-1	-38	19	92	96	·	·	·
CCC(CC)C(=O)Nc1cc(C(=O)OC)ccc1C(=O)OC	1	0	5	194*	113	97	-1	105
Cc1c(C(=O)O)cccc1-c1ccc(/C=C2\SC(=O)NC2=O)o1	1	·	11	104	103	·	·	·
